This is an account of results in PubChem BioAssay (NCI).

About 79,000 compounds went through this panel and 15% of them were active in at least one assay; those are over-represented in the sample as a whole. Values without a mark were called inactive. Calls of active or inactive are those of the source. Rule as the data show it: active = growth inhibition above about 70%; inactive = the rest.

Experiment [1] is described as follows: NCI Yeast Anticancer Drug Screen. Data for the rad50 strain (AID 155).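 Also: 0% = growth of vehicle-only cultures of the same strain.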 Conditions: S. cerevisiae rad50 strain growth inhibition, active compounds read high. The gist of the method: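 Genetically altered yeast (DNA repair pathway); compound treatment; growth inhibition vs vehicle ctrl.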
A short description of experiment [2]: NCI Yeast Anticancer Drug Screen. Data for the mec2-1 strain (AID 157). To be noted: S. cerevisiae mec2-1 strain, active compounds read high. The gist of the method: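 Readout is yeast growth inhibition, normalised to vehicle-treated controls, in the mec2-1 strain exposed to compound.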
Experiment [3] can be described thus: NCI Yeast Anticancer Drug Screen. Data for the sgs1 mgt1 strain (AID 161).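 Also: 0% = growth of cultures given vehicle only.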 To be noted: S. cerevisiae sgs1 mgt1 strain, active compounds read high. The gist of the method: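 Percent growth inhibition was derived by comparing compound-exposed mutant yeast with vehicle-exposed cultures. The strain carries alterations in DNA damage repair.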
The nature of experiment [4]: NCI Yeast Anticancer Drug Screen. Data for the cln2 rad14 strain (AID 165).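 Also: 0% = growth equal to vehicle treated cultures.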 To be noted: S. cerevisiae cln2 rad14 strain, active compounds read high. The gist of the method:
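Relative to vehicle controls, growth inhibition of compound-treated cln2 rad14 yeast was recorded.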

The nature of experiment [5]: NCI Yeast Anticancer Drug Screen. Data for the bub3 strain (AID 167). To be noted: S. cerevisiae bub3 mutant strain, active compounds read high. The gist of the method: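 Yeast carrying a defined mutation is treated with each compound, and growth is compared with that of vehicle-exposed cells to give inhibition.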
The nature of experiment [6]: NCI Yeast Anticancer Drug Screen. Data for the mlh1 rad18 strain (AID 175). Conditions: S. cerevisiae mlh1 rad18 strain growth inhibition, active compounds read high. The gist of the method:
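Test agents were incubated with a yeast strain of defined genotype (DNA damage repair defect). Inhibition of growth was derived by comparison with vehicle-exposed cultures.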

The mark [7] stands for this setting: at 5.0 µM (retest, dose inferred, filed as 0.5).
The mark [8] stands for this setting: at 50.0 µM (retest, dose inferred, filed as 5.0).

Consider `c1ccc(B2OC(c3ccccc3)C(c3ccccc3)O2)cc1` (configuration not stated), for which the growth inhibition in experiment [1] (setting [7]) was -19%; in experiment [1] (setting [8]), -12%; in experiment [1] (at 50.0 µM), 3.35%; in experiment [2] (setting [7]) it was -18%; in experiment [2] (setting [8]) it was -21%; in experiment [2] (at 50.0 µM) it was -0.45%. Besides, the growth inhibition was -7% in experiment [3] (setting [7]); -9% in experiment [3] (setting [8]); 10.8% in experiment [3] (at 50.0 µM); 24% in experiment [4] (setting [7]); 7% in experiment [4] (setting [8]); 5.85% in experiment [4] (at 50.0 µM). Besides, the growth inhibition in experiment [5] (setting [7]) was -4%; in experiment [5] (setting [8]), -3%; in experiment [5] (at 50.0 µM), 11.2%; in experiment [6] (setting [7]) it was -13%; in experiment [6] (setting [8]) it was 9%; in experiment [6] (at 50.0 µM), 8.85%.
On to `CCOC(=O)N1c2ccc3ccccc3c2C=CC1C#N` (configuration not stated), for which the growth inhibition in experiment [1] (setting [7]) is 0%; in experiment [1] (setting [8]), 6%; in experiment [1] (at 50.0 µM), 96.5% (active); in experiment [2] (setting [7]), -12%; in experiment [2] (setting [8]) it was -5%; in experiment [2] (at 50.0 µM), 97.3% (active). Moreover, the growth inhibition in experiment [3] (setting [7]) was -1%; in experiment [3] (setting [8]) it was 14%; in experiment [3] (at 50.0 µM), 96.6% (active); in experiment [4] (setting [7]) it was -11%; in experiment [4] (setting [8]), 7%; in experiment [4] (at 50.0 µM), 95.5% (active). The growth inhibition was -18% in experiment [5] (setting [7]); -20% in experiment [5] (setting [8]); 86.3% (active) in experiment [5] (at 50.0 µM); -2% in experiment [6] (setting [7]); -6% in experiment [6] (setting [8]); 94.7% (active) in experiment [6] (at 50.0 µM).
Take `CCOC1(c2ccccc2)c2ccccc2S(=O)(=O)N1C` (configuration not stated): the growth inhibition in experiment [1] (setting [7]) is -3%; in experiment [1] (setting [8]), 4%; in experiment [1] (at 50.0 µM) it was 11.1%; in experiment [2] (setting [7]) it was -4%; in experiment [2] (setting [8]) it was 16%; in experiment [2] (at 50.0 µM), 0.95%. The growth inhibition in experiment [3] (setting [7]) was 14%; in experiment [3] (setting [8]), 33%; in experiment [3] (at 50.0 µM), 11.2%; in experiment [4] (setting [7]), 6%; in experiment [4] (setting [8]) it was 12%; in experiment [4] (at 50.0 µM), 56.9%. In addition, the growth inhibition is 1% in experiment [5] (setting [7]); 10% in experiment [5] (setting [8]); 40.8% in experiment [5] (at 50.0 µM); 18% in experiment [6] (setting [7]); 11% in experiment [6] (setting [8]); 9% in experiment [6] (at 50.0 µM).
As to `[N-]=[N+]=NC1=CC(=O)c2cccc3cccc1c23`, the growth inhibition was 45% in experiment [1] (setting [7]); 99% (active) in experiment [1] (setting [8]); 80.8% (active) in experiment [1] (at 50.0 µM); 31% in experiment [2] (setting [7]); 99% (active) in experiment [2] (setting [8]); 86.5% (active) in experiment [2] (at 50.0 µM). Moreover, the growth inhibition in experiment [3] (setting [7]) was 65%; in experiment [3] (setting [8]) it was 99% (active); in experiment [3] (at 50.0 µM), 87.6% (active); in experiment [4] (setting [7]) it was 47%; in experiment [4] (setting [8]), 98% (active); in experiment [4] (at 50.0 µM) it was 80.1% (active). Besides, the growth inhibition in experiment [5] (setting [7]) is 32%; in experiment [5] (setting [8]), 99% (active); in experiment [5] (at 50.0 µM), 89% (active); in experiment [6] (setting [7]), 72% (active); in experiment [6] (setting [8]), 99% (active); in experiment [6] (at 50.0 µM), 89.5% (active).
As for `CCC(C)COC(=O)c1ccc([N+](=O)[O-])cc1` (configuration not stated), the growth inhibition was -4% in experiment [1] (setting [7]); 10% in experiment [1] (setting [8]); 50% in experiment [1] (at 50.0 µM); -4% in experiment [2] (setting [7]); 2% in experiment [2] (setting [8]); 16.4% in experiment [2] (at 50.0 µM). Also, the growth inhibition is -1% in experiment [3] (setting [7]); 7% in experiment [3] (setting [8]); 72.8% (active) in experiment [3] (at 50.0 µM); -3% in experiment [4] (setting [7]); -9% in experiment [4] (setting [8]); -2.15% in experiment [4] (at 50.0 µM). The growth inhibition in experiment [5] (setting [7]) was -6%; in experiment [5] (setting [8]) it was -6%; in experiment [5] (at 50.0 µM) it was 80.2% (active); in experiment [6] (setting [7]), -4%; in experiment [6] (setting [8]), 5%; in experiment [6] (at 50.0 µM) it was 89.3% (active).
For `Clc1ccc(C2=CCCc3ccccc32)cc1`, the growth inhibition was -3% in experiment [1] (setting [7]); 1% in experiment [1] (setting [8]); 91.1% (active) in experiment [1] (at 50.0 µM); 6% in experiment [2] (setting [7]); -4% in experiment [2] (setting [8]); 96.2% (active) in experiment [2] (at 50.0 µM). For the same compound, the growth inhibition in experiment [3] (setting [7]) is -14%; in experiment [3] (setting [8]), 7%; in experiment [3] (at 50.0 µM), 95.8% (active); in experiment [4] (setting [7]), 5%; in experiment [4] (setting [8]) it was -19%; in experiment [4] (at 50.0 µM), 95.7% (active). Further, the growth inhibition in experiment [5] (setting [7]) was 6%; in experiment [5] (setting [8]) it was -2%; in experiment [5] (at 50.0 µM) it was 88.5% (active); in experiment [6] (setting [7]) it was -2%; in experiment [6] (setting [8]) it was 3%; in experiment [6] (at 50.0 µM), 96.5% (active).
With `NC(=O)NCCCCC1NC(=S)N(c2ccccc2)C1=O` (configuration not stated), the growth inhibition was -5% in experiment [1] (setting [7]); -4% in experiment [1] (setting [8]); -3.85% in experiment [1] (at 50.0 µM); -8% in experiment [2] (setting [7]); -16% in experiment [2] (setting [8]); -3.45% in experiment [2] (at 50.0 µM). Besides, the growth inhibition in experiment [3] (setting [7]) was -7%; in experiment [3] (setting [8]), 47%; in experiment [3] (at 50.0 µM), 29.8%; in experiment [4] (setting [7]), -3%; in experiment [4] (setting [8]) it was -3%; in experiment [4] (at 50.0 µM) it was -4.9%. The growth inhibition was -9% in experiment [5] (setting [7]); -7% in experiment [5] (setting [8]); 5.05% in experiment [5] (at 50.0 µM); -9% in experiment [6] (setting [7]); -8% in experiment [6] (setting [8]); -12.3% in experiment [6] (at 50.0 µM).
Turning to `Cc1cc(C)nc(NS(=O)(=O)c2ccc(Nc3nc(-c4cccc([N+](=O)[O-])c4)cs3)cc2)n1`, the growth inhibition in experiment [1] (setting [7]) is 14%; in experiment [1] (setting [8]) it was 99% (active); in experiment [1] (at 50.0 µM) it was 23.1%; in experiment [2] (setting [7]), -1%; in experiment [2] (setting [8]), 99% (active); in experiment [2] (at 50.0 µM), 30.5%. The growth inhibition is 7% in experiment [3] (setting [7]); 99% (active) in experiment [3] (setting [8]); 47.6% in experiment [3] (at 50.0 µM); -26% in experiment [4] (setting [7]); 98% (active) in experiment [4] (setting [8]); 51.9% in experiment [4] (at 50.0 µM). The growth inhibition was 34% in experiment [5] (setting [7]); 99% (active) in experiment [5] (setting [8]); 75.2% (active) in experiment [5] (at 50.0 µM); 5% in experiment [6] (setting [7]); 99% (active) in experiment [6] (setting [8]); 53% in experiment [6] (at 50.0 µM).
Regarding `CCCNC(=O)c1ccccc1`, the growth inhibition in experiment [1] (setting [7]) was -1%; in experiment [1] (setting [8]) it was -5%; in experiment [1] (at 50.0 µM), 4%; in experiment [2] (setting [7]) it was 2%; in experiment [2] (setting [8]), -2%; in experiment [2] (at 50.0 µM), 13.2%. The growth inhibition was 1% in experiment [3] (setting [7]); -5% in experiment [3] (setting [8]); 2.85% in experiment [3] (at 50.0 µM); -6% in experiment [4] (setting [7]); -2% in experiment [4] (setting [8]); 70.8% (active) in experiment [4] (at 50.0 µM). Also, the growth inhibition in experiment [5] (setting [7]) is -5%; in experiment [5] (setting [8]) it was -9%; in experiment [5] (at 50.0 µM) it was 22.7%; in experiment [6] (setting [7]), -2%; in experiment [6] (setting [8]) it was -5%; in experiment [6] (at 50.0 µM), 7.6%.
